TGFb SMAD3 inh: qHTS for Inhibitors of TGF-b; HepG2 CAGA-GFP TGF-b/SMAD3 reporter, GFP fluorescence, 18 h; TGF-beta stimulated, 500 pg/mL final; AID 588855, 2011; actives 1.2% (n = 410,000); Potency, µM (titrated, usually from 46.1 µM), for inactives: at the top dose activity, negative = inhibition, actives largely listed as inhibitors; further: potency means the concentration at half of the fitted maximal effect; on the % scale 0 is the no-effect control and ±100 the full control effect; nearly all actives have a fitted effect of over 65% in size
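Per well, imaged GFP fluorescence of HEPG2 CAGA-GFP cells gives the signal; cells get compound, then TGF-beta (500 pg/mL final), 18 h at 37 degrees C; %Activity versus -TGF-beta and +DMSO controls.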
HepG2 tox: qHTS for Inhibitors of TGF-b: Cytotox Counterscreen. AID 588856, 2011. Potency, µM (series often up to 46.1 µM), for the others: at the top dose activity change, negative = cytotoxicity, most hits filed as cytotoxic. actives 0.76% (n = 410,000). HepG2 CAGA-GFP viability, ATP luminescence, 18 h; further: potency means the concentration at half of the fitted maximal effect
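HepG2 CAGA-GFP cells (1000/well, DMEM with 1% FBS) received compound, then TGF-beta at 500 pg/mL final, and were incubated 18 hours at 37 degrees C. Viability was read by CellTiter-Glo luminescence. Media-only wells were set as complete cell-killing and DMSO as no toxicity.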
LDHA block: qHTS assay for inhibitors of human lactate dehydrogenase | AID 1347041, 2019 | actives 0.15% (n = 480,000) | purified LDHA, NADH/diaphorase-resazurin fluorescence; active compounds read low | activity change, % (values are at about 110 or 230 µM) | L-lactate dehydrogenase A chain (Homo sapiens), P00338; in the data active means activity change below about -30%; inconclusive means mostly about -25% to -30%;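 further: plate controls were DMSO wells for no effect and wells without enzyme for full effect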
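Human LDH5 at 2 nM final in Tris HCl pH 7.4 with 0.06 mM NADH and 0.2 mM pyruvate, reacted 5 minutes at room temperature. Remaining NADH coupled via diaphorase/resazurin; resorufin fluorescence read at 0 and 20 minutes, normalized to enzyme-free and DMSO wells.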
ATXN2 expr inh: Primary qHTS for Inhibitors of ATXN expression | HEK-293 ATXN2-luciferase reporter, luminescence, 24 h | actives 0.72% (n = 360,000) | Potency, µM (highest dose often 57 µM), for the others: at the highest dose activity change, negative = inhibition, usual class: inhibitors; further: potency means the concentration at half of the fitted maximal effect; on the % scale 0 is the no-effect control and ±100 the full control effect; nearly all actives have a fitted effect of over 55% in size
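ATXN2-luciferase reporter cells (luciferase flanked by upstream and downstream ATXN2 gene portions) were treated 24 h at 37 °C with compounds at up to 57 uM. SteadyGlo luminescence gave expression; GF-AFC fluorescence gave viability.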
S2 tox: Viability Counterscreen for Primary qHTS for Inhibitors of ATXN expression. S2 cells (HEK-293 line with an ATXN2-luciferase reporter) viability, CellTiter-Fluor protease fluorescence, 24 h. Potency, µM (titrated, usually from 56.7 µM), usual class: cytotoxic. actives 0.49% (n = 400,000). AID 651635, 2014; further: potency means the concentration at half of the fitted maximal effect; nearly all actives have a fitted effect of over 40% in size
mIDH1 inhibitor: qHTS for Inhibitors of mutant isocitrate dehydrogenase 1 (IDH1): qHTS. IDH1-R132H enzyme, NADPH consumption, diaphorase/resazurin fluorescence. Potency, µM (top dose mostly 76.6 µM), for the others: at the top dose activity change, negative = inhibition, actives largely listed as inhibitors. Isocitrate dehydrogenase [NADP] cytoplasmic (Homo sapiens), O75874. actives 0.093% (n = 390,000). AID 602179, 2012; further: potency means the concentration at half of the fitted maximal effect; on the % scale 0 is the no-effect control and ±100 the full control effect; nearly all actives have a fitted effect of over 65% in size
Target sequence (O75874 whole entry R132H, stated change not applied): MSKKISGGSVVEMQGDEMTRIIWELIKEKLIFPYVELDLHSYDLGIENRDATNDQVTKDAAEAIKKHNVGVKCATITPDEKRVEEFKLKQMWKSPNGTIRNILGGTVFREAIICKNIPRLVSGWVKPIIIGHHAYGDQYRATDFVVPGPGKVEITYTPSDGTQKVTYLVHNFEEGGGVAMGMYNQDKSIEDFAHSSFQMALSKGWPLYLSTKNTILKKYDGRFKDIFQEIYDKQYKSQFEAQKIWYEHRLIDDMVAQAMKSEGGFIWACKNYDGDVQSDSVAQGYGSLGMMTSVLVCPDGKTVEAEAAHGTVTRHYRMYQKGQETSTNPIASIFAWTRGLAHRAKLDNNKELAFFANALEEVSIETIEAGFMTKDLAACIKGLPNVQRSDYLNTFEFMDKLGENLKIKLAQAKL
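IDH1-R132H (0.5 ug/mL) preincubated 30 min with compound, then NADPH (0.016 mM) and alpha-KG (2 mM) added; 80 min at RT, pH 7.5. Remaining NADPH coupled via diaphorase/resazurin to fluorescence (540/590 nm); concentration-response curves normalized to no-enzyme control.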
An asterisk follows results filed as active; ! = not confirmed by another sample. In the library only some 2.2% were active in any assay of this set; here they are far more common. Unless noted, the call rests on the fitted dose curve; in most records, active means well fitted curve in the direction sought with a large enough effect; inconclusive means small, poorly fitted or top-dose-only effect, or another doubt; inactive means no such curve, though single readings can be large; an effect the other way counts as inactive or inconclusive.

How did CCC1(c2cccc(O)c2)CCCCN(C)C1 (stereo not drawn) do in these assays?
TGFb SMAD3 inh: 2.2%; HepG2 tox: 1.9%; LDHA block: 2.0; ATXN2 expr inh: 4.2%; S2 tox: inactive; mIDH1 inhibitor: -12.1%

What do the screens show for `CCOC(=O)[C@]12Cc3ccccc3[C@H]1N(CCC(=O)OC)C(=O)c1ccccc12`?
LDHA block: -4.3; ATXN2 expr inh: -13.7%; S2 tox: inconclusive

How did N#CC(c1ccccc1)N1CCOCC1 (stereo not drawn) do in these assays?
TGFb SMAD3 inh: -3.5%; HepG2 tox: 1.3%; LDHA block: -8.0; ATXN2 expr inh: -5.1%; S2 tox: inactive; mIDH1 inhibitor: 15.0%

How did O=C1NC(=O)N(Cc2ccccc2)C(=O)/C1=C/C=C/c1ccco1 do in these assays?
TGFb SMAD3 inh: 11.2µM*; HepG2 tox: -17.5%; LDHA block: -12.5; ATXN2 expr inh: inconclusive; S2 tox: 20µM*; mIDH1 inhibitor: 5.4%

Results for O=C(CN1CC=C(c2ccccc2)CC1)Nc1cc(Cl)ccc1Cl ?
TGFb SMAD3 inh: 12.6µM*; HepG2 tox: -11.2%; LDHA block: -3.9; ATXN2 expr inh: -1.5%; S2 tox: inactive; mIDH1 inhibitor: 6.1%

What do the screens show for `Cc1oc(-c2ccc(Cl)cc2)nc1CN1C(=O)CN=C(c2ccccc2)c2ccccc21`?
TGFb SMAD3 inh: 20µM*; HepG2 tox: -94.3%; LDHA block: -2.0; ATXN2 expr inh: inconclusive; S2 tox: inconclusive; mIDH1 inhibitor: -14.2%

How did NC(=O)c1cc([N+](=O)[O-])cc([N+](=O)[O-])c1 do in these assays?
TGFb SMAD3 inh: -1.4%; HepG2 tox: -7.6%; LDHA block: -12.0; ATXN2 expr inh: inconclusive; S2 tox: inactive; mIDH1 inhibitor: 26.6%

What do the screens show for `C[C@@H]1O[C@@H](O[C@H]2C[C@@H](O)[C@]3(CO)[C@H]4[C@H](O)C[C@]5(C)[C@@H](C6COC(=O)C6)CC[C@]5(O)[C@@H]4CC[C@]3(O)C2)[C@H](O)[C@H](O)[C@H]1O` (stereo partly drawn)?
TGFb SMAD3 inh: inconclusive; HepG2 tox: -50.5%; LDHA block: -2.9; ATXN2 expr inh: 0.562µM*; S2 tox: inconclusive; mIDH1 inhibitor: 14.8%

What do the screens show for `CCOC(=O)[C@]12Cc3ccccc3[C@H]1N(C)C(=O)c1cc(OC)ccc12`?
LDHA block: -4.9; ATXN2 expr inh: inconclusive

Results for CC(=O)OC(C)(C)/C=C/C(=O)[C@](C)(O)[C@H]1[C@H](O)C[C@@]2(C)[C@@H]3CC=C4[C@H](C[C@H](O)C(=O)C4(C)C)[C@]3(C)C(=O)C[C@]12C ?
TGFb SMAD3 inh: 2.82µM*; HepG2 tox: -82.5%; LDHA block: -14.6; ATXN2 expr inh: 14.1µM*; mIDH1 inhibitor: 4.1%

What do the screens show for `COC(=O)C1=C(c2ccccc2OCc2ccccc2)C[C@@H]2CC[C@H]1N2C(=O)NCCCOC(C)C`?
TGFb SMAD3 inh: 1.0%; HepG2 tox: 1.4%; LDHA block: 6.2; ATXN2 expr inh: 7.2%; S2 tox: inactive; mIDH1 inhibitor: 9.1%

How did CCOC(=O)[C@]12Cc3cc(C)ccc3[C@H]1N(C1CCCCC1)C(=O)c1cc(OC)ccc12 do in these assays?
LDHA block: 3.3; ATXN2 expr inh: 5.01µM*; S2 tox: 4.47µM*

Results for CC(C)(O)C=CC(=O)[C@](C)(O)[C@H]1[C@H](O)C[C@]2(C)[C@@H]3CC=C4[C@@H](C=C(O)C(=O)C4(C)C)[C@]3(C)C(=O)C[C@@]12C ?
ATXN2 expr inh: 1.53µM*

Results for O=C(NN=Cc1ccc(N(CCCl)CCCl)cc1)c1cc(=O)[nH]c(=O)[nH]1 ?
TGFb SMAD3 inh: 11.5%; HepG2 tox: 8.1%; LDHA block: 2.5; ATXN2 expr inh: inconclusive; S2 tox: inactive; mIDH1 inhibitor: 3.2%

Results for Nc1ccc(N=Nc2ccccc2)cc1 ?
TGFb SMAD3 inh: -9.2%; HepG2 tox: -5.1%; LDHA block: -0.7; ATXN2 expr inh: 0.0%; S2 tox: 22.4µM*!; mIDH1 inhibitor: -5.6%

What do the screens show for `C=CCN1CCc2cccc3c2[C@H]1Cc1ccc(O)c(O)c1-3`?
TGFb SMAD3 inh: inconclusive; HepG2 tox: -10.9%; LDHA block: 0.3; ATXN2 expr inh: inconclusive; S2 tox: inconclusive; mIDH1 inhibitor: -6.9%

What do the screens show for `C=C1C(O)(c2ccccc2)C2CC[N+]1(C)CC2` (stereo not drawn)?
TGFb SMAD3 inh: 0.3%; HepG2 tox: 1.2%; LDHA block: -37.5*; ATXN2 expr inh: 3.6%; S2 tox: inactive; mIDH1 inhibitor: -7.8%

Results for CCOC(=O)[C@]12Cc3cc(OC)ccc3[C@H]1N(C1CCCCC1)C(=O)c1cc(OC)ccc12 ?
LDHA block: 0.2; ATXN2 expr inh: 20µM*; S2 tox: 12.6µM*

What do the screens show for `O=C1NC(=O)N(c2ccccc2)C(=O)/C1=C\c1ccccc1[N+](=O)[O-]`?
TGFb SMAD3 inh: 2.8%; HepG2 tox: -8.8%; LDHA block: -34.8*; ATXN2 expr inh: -11.0%; S2 tox: inactive; mIDH1 inhibitor: 7.8%

What do the screens show for `CCOC(=O)[C@]12Cc3cc(OC)ccc3[C@H]1N(Cc1ccccc1)C(=O)c1ccccc12`?
TGFb SMAD3 inh: inconclusive; HepG2 tox: -12.7%; LDHA block: -2.7; ATXN2 expr inh: inconclusive; S2 tox: inconclusive; mIDH1 inhibitor: -8.3%

Results for C[C@]12CCC3C(CC[C@@H]4CC(=O)CC[C@]34C)C1CC[C@@H]2O (stereo partly drawn) ?
TGFb SMAD3 inh: 0.6%; HepG2 tox: -3.6%; LDHA block: -2.5; ATXN2 expr inh: -12.4%; S2 tox: inactive; mIDH1 inhibitor: 0.4%

What do the screens show for `CCOC(=O)Cn1cc([N+](=O)[O-])nc1[N+](=O)[O-]`?
TGFb SMAD3 inh: inconclusive; HepG2 tox: 11.2µM*; LDHA block: 22.2; ATXN2 expr inh: 7.6%; S2 tox: inactive; mIDH1 inhibitor: 16.5%

What do the screens show for `O=C(OC1CCN(CCCl)CC1)C(c1ccccc1)c1ccccc1`?
TGFb SMAD3 inh: 0.5%; HepG2 tox: -13.0%; LDHA block: -9.1; ATXN2 expr inh: -1.7%; S2 tox: inactive; mIDH1 inhibitor: -8.4%

Results for O=Nc1c(O)c2ccccc2c2ccccc12 ?
TGFb SMAD3 inh: 2.24µM*; HepG2 tox: 2.82µM*; LDHA block: 20.3; ATXN2 expr inh: 7.94µM*; S2 tox: 15.8µM*; mIDH1 inhibitor: 41.8%

How did COc1cc(/C=C(/C)[N+](=O)[O-])ccc1OCc1ccccc1Cl do in these assays?
TGFb SMAD3 inh: 5.01µM*; HepG2 tox: 7.94µM*; LDHA block: -2.1; ATXN2 expr inh: 25.1µM*; S2 tox: 31.6µM*; mIDH1 inhibitor: 46.5µM*
